Among all 16,000 compounds or so, about 5,800 (36%) were called active. Not shown: some 23% with an inconclusive outcome. This is one part of the list. Unmarked numbers belong to inactive results. Calls come from the whole dose curve; as a rule, active = well fitted curve in the direction sought with a large enough effect; inconclusive = small, poorly fitted or top-dose-only effect, or effect the other way; inactive = no such curve, though single readings can be large or run the other way. Numbered stars: 1 amine (or outer) side, 2 acyl side, 3 side chain; on linkers, the order of the positions; unused ones are H or OH. Bridge positions count the residues as written; N and C are the ends. Square brackets hold non-standard residues; d marks the D form. Peptide text beside a SMILES is read from it. I, II: the chains in the order shown. Actinocin(9to1) = Cc1c2oc3c(C)ccc(C(=O)[*:1])c3nc-2c(C(=O)[*:2])c(N)c1=O; aThr = C[C@H](O)[C@H](N)C(=O)O; NMeV = CN[C@H](C(=O)O)C(C)C; Sar = CNCC(=O)O
target: Cytochrome P450 2C19 (Homo sapiens) (UniProt P33261); test: Cytochrome panel assay with activity outcomes; details: recombinant CYP, pro-luciferin dealkylation, luminescence, p450-cyp2c19; series mostly up to 57.1 µM; activity, negative = inhibition: at the top concentration
% is set by controls: 0 for no effect and ±100 for the full control effect.

Cytochrome P450 2C19 (Homo sapiens), sequence (P33261 whole entry, looked up): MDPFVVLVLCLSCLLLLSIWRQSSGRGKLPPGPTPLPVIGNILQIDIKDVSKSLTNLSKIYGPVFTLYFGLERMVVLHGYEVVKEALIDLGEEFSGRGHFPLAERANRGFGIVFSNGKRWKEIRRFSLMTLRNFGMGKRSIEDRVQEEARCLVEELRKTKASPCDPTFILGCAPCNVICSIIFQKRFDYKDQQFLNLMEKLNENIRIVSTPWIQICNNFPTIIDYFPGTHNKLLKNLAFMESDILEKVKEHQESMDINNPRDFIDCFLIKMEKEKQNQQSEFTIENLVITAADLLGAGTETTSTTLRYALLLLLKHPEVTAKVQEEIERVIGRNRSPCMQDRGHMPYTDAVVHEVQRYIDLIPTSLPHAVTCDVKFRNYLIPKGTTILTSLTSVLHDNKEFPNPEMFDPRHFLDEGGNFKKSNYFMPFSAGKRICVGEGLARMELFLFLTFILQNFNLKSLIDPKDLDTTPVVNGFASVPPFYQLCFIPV

Row | Structure (SMILES) | activity, negative = inhibition | AC50
1 | O=c1c(-c2cccs2)nc2cnc(N3CCOCC3)nc2n1-c1ccccc1 | -11.6% | 
2 | CCC/C=C(\CCC)C(NS(=O)(=O)c1cccc2cccnc12)c1ccc(C(=O)OC)cc1 (stereo not drawn) |  | 3.16 µM (active)
3 | O=C(OCC(=O)c1ccc([N+](=O)[O-])cc1)/C(=C\c1ccc(Cl)cc1)NC(=O)c1ccccc1 |  | 3.98 µM (active)
4 | O=C(Cc1ccc(-n2c(=O)[nH]c3ccccc3c2=O)cc1)N1CCN(c2cccc(Cl)c2)CC1 |  | 8.91 µM (active)
5 | CCN(CC)S(=O)(=O)c1cc(C(=O)Nc2ccncc2)ccc1Cl |  | 0.01 µM (active)
6 | Cc1cccc(NC(=S)NC(=O)c2cc(-c3ccccc3)nc3ccccc23)c1 |  | 1.58 µM (active)
7 | N#Cc1ccc(-c2ccccc2)nc1SCC(=O)c1cccc(Cl)c1 |  | 2.24 µM (active)
8 | CCOc1ccc(NC(=S)NC(=O)/C=C/c2ccc(OC)c(OC)c2)c([N+](=O)[O-])c1 | -44.3% | 
9 | Cc1ccc(S(=O)(=O)/N=C(/Nc2c(C)n(C)n(-c3ccccc3)c2=O)c2ccc(Cl)cc2)cc1 | -27.9% | 
10 | Cc1ccc(C(=O)c2c[nH]c(C(=O)NCCCN3CCOCC3)c2)cc1 | -7.11% | 
11 | CCNc1ncc2nc(-c3cn(C)c4ccccc34)c(=O)n(-c3ccccc3)c2n1 | -27.1% | 
12 | O=C(Cc1cccc2ccccc12)N/N=C/c1ccc(Sc2nc3ccccc3s2)o1 |  | 0.891 µM (active)
13 | CCC(C)[C@H](NC(=O)NC1CCN(Cc2ccccc2)CC1)C(=O)OC (stereo partly drawn) | -5.66% | 
14 | N#Cc1nc(COc2ccccc2Cl)oc1NCc1ccco1 |  | 2.24 µM (active)
15 | Cc1cccc(CNc2ncnc3ccc(-c4cccc(C#N)c4)cc23)c1 | -42.8% | 
16 | Cc1ccccc1NC(=O)CSc1nnc(-c2ccccc2)n1-c1ccccc1 |  | 2.24 µM (active)
17 | C[C@@H]1O[C@@H](n2cc(F)c(=O)[nH]c2=O)[C@H](O)[C@@H]1O | -13.4% | 
18 | COc1ccc(NC(=O)N2CC3(CCN(C(=O)c4ccco4)CC3)C2)cc1 | -32.6% | 
19 | CS(=O)(=O)Nc1cccc(-c2nc(Nc3ccncc3)c3ccccc3n2)c1 |  | 5.01 µM (active)
20 | CCCCCOC(=O)CSc1nnc(-c2ccccc2)c(=O)[nH]1 |  | 8.91 µM (active)
21 | CCN(CC)S(=O)(=O)c1ccc(NC(=O)COC(=O)c2ccc(Br)o2)cc1 |  | 11.2 µM (active)
22 | CC(=O)Nc1ccc(S(=O)(=O)NCC2CCC(C(=O)NCCC(C)C)CC2)cc1 (stereo not drawn) |  | 31.6 µM (active)
23 | COc1ccc(-c2nc3cnc(N(C)C)nc3n(Cc3cccs3)c2=O)cc1 | -8.82% | 
24 | COc1ccc(OC)c(-c2cc(C(=O)O)c3cc4ccccc4cc3n2)c1 | 2.46% [at 11.4 µM] | 
25 | Cc1ccc(NC2c3ncccc3C(=O)N2Cc2ccc(F)cc2)cc1 (stereo not drawn) |  | 5.01 µM (active)
26 | COC(=O)C1=C(C)Nc2ncnn2C1c1cccnc1 (stereo not drawn) | -24.7% | 
27 | COC(=O)c1ccc(CCc2cc(O)ccc2O)cc1 |  | 3.16 µM (active)

Row | Structure (SMILES) | activity, negative = inhibition | AC50
28 | O=C(c1cccc(F)c1)N1CCC2(CC1)CCN(c1ccncc1)CC2 | -19% | 
29 | COC(=O)[C@@]1(Cc2ccccc2)[C@H]2c3cc(C(=O)N4CCCC4)n(C)c3C[C@H]2CN1C(=O)c1ccccc1 |  | 3.98 µM (active)
30 | CCC(CC)C(=O)Nc1c2cnn(-c3ccccc3)c2nc(=O)n1-c1ccccc1 | -20% | 
31 | Nc1ccc(S(=O)(=O)Nc2nccs2)cc1 | 7.08% [at 25.6 µM] | 
32 | COc1ccc(NC(=O)N2CCCC3(CCN(C(=O)c4ccco4)CC3)C2)cc1 | -1.82% | 
33 | O=C(Nc1cccc(-c2cn3cccnc3n2)c1)c1ccco1 | -20.9% | 
34 | O=c1ccnc(SCc2ccc(Cl)cc2)[nH]1 | -32.7% [at 11.4 µM] | 
35 | COc1ccc(O[C@H]2C=C[C@@H](c3ccccc3)O[C@@H]2CO/N=C(\C)CCN2CCc3nc(-c4ccccc4)c(-c4ccccc4)cc3C2)cc1 |  | 0.251 µM (active)
36 | Cc1cc(C)n(C(=O)CCCCCCCCC(=O)n2nc(C)cc2C)n1 |  | 3.55 µM (active)
37 | c1ccn(-c2ccc(N3CCOCC3)cc2)c1 | -16.5% | 
38 | Cc1ccc(C)c(-n2c(CNC(=O)c3ccco3)nnc2SCC(=O)N2CCc3ccccc32)c1 | 17% | 
39 | COCCNc1ccnc(-c2ccccc2C(F)(F)F)n1 |  | 10 µM (active)
40 | COc1cc(/C=C(/C#N)c2nc3ccccc3[nH]2)ccc1OCC(=O)Nc1ccccc1C |  | 4.47 µM (active)
41 | COc1ncc2ncc(=O)n(C3CC3)c2n1 | -16.9% | 
42 | CN(C)c1ccc(-c2nccc(NCc3cccs3)n2)cc1 |  | 15.8 µM (active)
43 | COc1ccc(-n2ccnc2SCC(=O)Nc2ccccc2)cc1 |  | 4.47 µM (active)
44 | Cc1c2oc3c(C)ccc(C(=O)N[C@@H]4C(=O)N[C@@H](C(C)C)C(=O)N5CCC[C@@H]5C(=O)N(C)CC(=O)N(C)[C@@H](C(C)C)C(=O)O[C@H]4C)c3nc-2c(C(=O)N[C@@H]2C(=O)N[C@@H](C(C)C)C(=O)N3CCC[C@@H]3C(=O)N(C)CC(=O)N(C)[C@@H](C(C)C)C(=O)O[C@H]2C)c(N)c1=O (I: [aThr]V[dP][Sar][NMeV] / II: [aThr]V[dP][Sar][NMeV]; ester I:1-I:C, II:1-II:C; linker I:N-II:N via Actinocin(9to1)) | -4.79% | 
45 | Cc1[nH]c(N)nc(=S)c1CCCNc1ccccc1 |  | 2 µM (active)
46 | COCCNc1cc(-c2ccccc2CN(C)C)ncn1 | 26.2% | 
47 | CCOC(=O)c1c(NC(=O)c2c(Br)cnn2C)c(C#N)nn1-c1ccccc1 |  | 11.2 µM (active)
48 | O=S(=O)(O)c1ccc2c(N=Nc3cccc4ccccc34)c(O)c(S(=O)(=O)O)cc2c1 | 13.7% [at 11.4 µM] | 
49 | CC(Sc1nnc(Cc2cccs2)n1C1CCCCC1)C(N)=O (stereo not drawn) |  | 39.8 µM (active)
50 | COc1ccc(COC(=O)N/N=C2/C[C@@H](O)[C@@H](O)[C@@H]3[C@@H]4C(=O)N(C(C)(C)C)C(=O)[C@H]4CC[C@H]23)cc1 | 9.85% [at 11.4 µM] | 
51 | CC(C)[C@H](NC(=O)OC(C)(C)C)[C@@H](O)CC(=O)C(C)(C)C | -18.4% [at 11.4 µM] | 
52 | CNc1nc(-c2cccc(C#N)c2)nc2ccccc12 |  | 7.94 µM (active)
53 | c1cncc(CNc2ncnc3ccc(-c4ccoc4)cc23)c1 |  | 0.0251 µM (active)

Reference: PubChem BioAssay AID1851 (National Center for Advancing Translational Sciences (NCATS), 2009)
